Rows were chosen to be rich in hits. Some 10% of all compounds tested hit in one or more screens of this group.
Lamin A splicing = changes lamin A minigene splicing in HeLa cells | HeLa LMNA splicing GFP/RFP minigene ratio, 48 h | Potency, µM (titrated, usually from 46.1 µM), hits mostly inhibitors | hit rate 0.01% among 200,000; active means well fitted inhibition curve with a large enough effect in the signal ratio, with a control signal flat, not every such curve was filed as active; inconclusive means small, poorly fitted or top-dose-only effect, or effect the other way, or a change in a side signal; the % refers to the signal ratio
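S3 HeLa cells stably expressing lamin A-EGFP splicing minigene plus DsRed2, 600 cells/well, 48 h compound exposure at 37C. Laser-scanning cytometry; analysed as GFP (500-530 nm)/RFP (575-640 nm) total intensity ratio; 0.5% DMSO vehicle.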
PNC assembly inh = blocks assembly of the perinucleolar compartment; PC3M PTB-GFP, PNC prevalence imaging, 16 h; active compounds read low; activity change (PNC), negative = inhibition, % at 10 µM; hit rate 3.1% among 140,000; AID 2417;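 active means readout at or below -70, meaning at least 70% loss of cells showing the perinucleolar compartment, a nuclear body marking cancer cells; inconclusive means readout between -30 and a set limit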
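Compounds are pinned in duplicate onto adhered PC3M cells stably expressing GFP-tagged PTB and incubated 16 h at 37 C. Cells are then fixed, nuclei stained with Hoechst, and PNC-positive cells counted.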
HPGD block = blocks human HPGD enzyme activity; P15428; purified HPGD, NADH fluorescence kinetic, PGE2 substrate; Potency, µM, actives largely listed as inhibitors; hit rate 4.3% among 150,000; AID 894
Target sequence (P15428 whole entry, looked up): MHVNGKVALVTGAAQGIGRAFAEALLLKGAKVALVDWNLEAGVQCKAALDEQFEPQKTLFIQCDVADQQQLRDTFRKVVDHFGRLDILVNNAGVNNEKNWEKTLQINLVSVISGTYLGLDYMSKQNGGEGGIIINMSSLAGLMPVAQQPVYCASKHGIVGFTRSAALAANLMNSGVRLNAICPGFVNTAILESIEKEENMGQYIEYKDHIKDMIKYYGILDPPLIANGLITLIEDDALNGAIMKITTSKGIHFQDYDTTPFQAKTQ
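NADH formation kinetics: reaction with 30 uM PGE2 and 1 mM NAD+ (final), 20 nM enzyme, Tris-HCl pH 8 with Tween 20, after 15 min compound preincubation at room temperature. Fluorescence change, last versus first of five reads.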
Luc counter = counter-screen: inhibitors of Kinase-Glo firefly luciferase; hit rate 0.28% among 200,000; Potency, µM (titrated, usually from 38.3 µM), actives largely listed as inhibitors; Kinase-Glo luciferase, ATP luminescence, 8 min; AID 1379; Q27757; active means well fitted inhibition curve with a large enough effect; inconclusive means small, poorly fitted or top-dose-only effect; further: nearly all actives have a fitted effect of over 60% in size
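Compound is pinned into ATP-containing buffer (10 uM ATP, imidazole pH 7.2, 7 mM MgCl2). Kinase-Glo luciferase reagent is then added. Light output is recorded following an 8-min room-temperature incubation.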
ALDH1A1 inh = ALDH1A1 (human) enzyme inhibition. P00352. Purified ALDH1A1, NADH fluorescence, propionaldehyde substrate. Potency, µM (highest dose often 75.3 µM), actives largely listed as inhibitors. hit rate 7.3% among 220,000. AID 1030
Numbers stand for hits; n = inactive; u = inconclusive; x = no result shown; ! = a repeat was not active; [ ] = another dose, or the depositor's remark. Unless noted, the call rests on the fitted dose curve; in most records, active means well fitted inhibition curve with a large enough effect (not every such curve was filed as active); inconclusive means small, poorly fitted or top-dose-only effect, or another doubt; inactive means no such curve, though single readings can be large or run the other way.

SMILES | Lamin A splicing | PNC assembly inh | HPGD block | Luc counter | ALDH1A1 inh
CCN(CC)c1ccc(/C=C(\C#N)C(=O)NCc2ccco2)cc1 | n | n | n | n | 32µM
COc1ccccc1N1CCN(CC(=O)Nc2ccc(C)c(F)c2)CC1 | u | n | n | n | 14µM
N#CNC(N)=Nc1ccc(Cl)cc1 | x | x | n | n[7.66 µM] | u
O=C1c2cccc(OCc3ccc(F)cc3)c2CCN1Cc1ccccc1 | u | -82 | n | n | n
COC(=O)C/C=C\[C@@H](C)[C@@H](/C=N\OC[C@@H]1O[C@H](c2ccccc2)C=C[C@@H]1Oc1ccc(OC)cc1)NS(=O)(=O)c1ccc(C)cc1 | x | x | x | x | n[13.5 µM]
NC[C@@H]1O[C@H](OC2[C@@H](CO)O[C@@H](OC3[C@H](O)[C@H](N)C[C@H](N)[C@H]3OC3O[C@H](CO)[C@@H](O)[C@H](O)[C@@H]3N)[C@H]2O)C(N)[C@H](O)[C@@H]1O (stereo not given in full) | n | x | x | x | x
CCCSc1nc(C)c(-c2csc(C(C#N)=C3CCCC3)n2)cc1C#N | u | u | n | n | 22µM
CC(=O)O[C@]1(C(C)=O)CC[C@H]2[C@@H]3C[C@H](C)C4=CC(=O)CC[C@]4(C)[C@H]3CC[C@@]21C | u | n | n | n | 32µM!
CC(C)(c1cc(Br)c(OCC(Br)CBr)c(Br)c1)c1cc(Br)c(OCC(Br)CBr)c(Br)c1 (stereo not given) | x | x | n | x | u
CN1/C(=C/C=C(/C#N)C(N)=O)C(C)(C)c2ccccc21 | n | -85 | n | n | n
O=C(NCc1ccc(Cl)cc1)c1cccc(NC(=O)c2ccccc2)c1 | n | -100.0 | u | n | n
Cc1ccc(OCCNC(=O)C2CC(=O)N(c3ccc(C)cc3)C2)cc1 (stereo not given) | n | n | n | n | u
CC(C)c1ccc(C(=O)NCc2ccc(Cl)cc2)cc1 | n | n | n | n | n
Cc1nc(-c2cccc(NS(=O)(=O)c3ccccc3)c2)cs1 | n | n | 14µM | n | 14µM
COc1ccc(CNC(=O)Cn2c(=O)n3nc(-c4cccc(F)c4)nc3c3ccccc32)cc1OC | n | x | x | x | x
COc1cccc(C(=O)COc2ccc3c(C)c(Cc4ccccc4)c(=O)oc3c2C)c1 | n | -100 | n | n | n
CN1CCN(C(=O)c2ccc(CS(=O)(=O)c3c(Cl)cccc3Cl)o2)CC1 | n | n | n | n | n
CCCCCCCC/C=C\CCCCCCCC(N)=O | x | x | n | n | n
CN1CCc2cc3c(cc2[C@@H]1[C@@H]1C(=O)Oc2c1ccc1c2OCO1)OCO3 | x | x | n | n | n
COc1ccc(-n2c(SCC(=O)N3CCCC3)nc3ccccc3c2=O)cc1 | x | x | x | n | n
c1ccc(-c2nccc(-c3ccco3)n2)nc1 | n | x | x | n | u
Cc1ccc(NC(=S)Nc2ccc3cn[nH]c3c2)cc1C | n | u | x | x | u
CNC(=O)[C@H]1O[C@H](n2cnc3c(NCc4cccc(I)c4)ncnc32)[C@@H](O)[C@@H]1O | x | x | n | n | n
O=C(C1CCCN(S(=O)(=O)c2cccc3cccnc23)C1)N1CCN(c2ccc(F)cc2)CC1 (stereo not given) | n | -81 | n | n | n
O=C(CSc1nnc(-c2cccnc2)n1C1CCCCC1)NC1CCCC1 | n | n | 22µM | n | n
SMILES | Lamin A splicing | PNC assembly inh | HPGD block | Luc counter | ALDH1A1 inh
COc1ccc(-c2noc(CCC(=O)N3CCC(C)CC3)n2)cc1 | n | n | 5.01µM | n | u
CN1CCc2nc3sc(C(=O)NCc4ccccc4)c(N)c3cc2C1 | u | x | x | n | 25µM
O=C(NC(=S)Nc1nc(-c2cccc3ccccc23)cs1)c1cc2ccccc2o1 | n | n | n | n | 20µM
Cc1noc(NS(=O)(=O)c2ccc(NC(=O)CSc3nc4ccccc4[nH]3)cc2)c1C | n | n | n | n | u
CCN1CCN(C(=O)C2CCN(S(=O)(=O)c3cccc4cccnc34)CC2)CC1 | n | n | n | n | n
CC1=CC(C)(C)Nc2ccc(OC(=O)CCN3C(=O)c4ccccc4C3=O)cc21 | u | n | n | n | u
O=C(NCc1ccco1)c1ccc(C(F)(F)F)cc1 | n | x | x | n | n
O=C(NCCC1=CCCCC1)C(=O)NCC1OCCCN1S(=O)(=O)c1ccc(F)cc1 (stereo not given) | n | x | x | n | 22.4µM
CCc1ccccc1-n1c(SCC(=O)NC)nnc1-c1cccnc1 | n | -122 | x | x | n
Cc1ccc2c(CN3CCN(Cc4ccc5c(c4)OCO5)CC3)cc(=O)oc2c1C | n | u | n | n | 25µM
Cc1cc2nc(SCCOC(=O)Nc3ccc(Cl)cc3)nc(C)c2cc1C | n | n | 14µM | n | n
COC(=O)[C@@]1(Cc2ccccc2)[C@H]2c3cc(C(=O)N4CCCC4)n(Cc4cccc5ccccc45)c3C[C@H]2CN1C(=O)c1ccccc1 | x | x | n | n | n
COc1ccccc1CNC(=O)CSc1nc2ccccc2c(=O)n1CCCN1CCOCC1 | n | x | x | n | n
COC(=O)c1c(N2C(=O)CCC2=O)sc2c1CCCC2 | n | n | n | n | u
O=C(CC(c1ccco1)C1CCCCC1=O)c1ccco1 (stereo not given) | n | n | n | n | 25µM
CCC(Sc1nc2ccccc2c2nc(CCc3c(C)n[nH]c3C)nn12)C(=O)Nc1ccc(OC)cc1 (stereo not given) | n | x | x | x | x
COc1cccc(C(=O)Nc2ccc(NC(=O)C(C)(C)C)cn2)c1 | n | -84 | n | n | n
O=c1[nH]nc(SCCS(=O)(=O)c2ccc(F)cc2)n1-c1ccccc1 | x | x | x | x | 2.82µM
CCOC(=O)CSc1nnnn1-c1cccc2ccccc12 | n | n | 25µM | n | 1.8µM
Cc1ccc(NS(=O)(=O)N(C)C)cc1 | n | -100 | u | n | n
Cc1cc(C(F)(F)F)n(-c2nc(C(=O)N/N=C/c3ccc(F)cc3)cs2)n1 | u | -106 | 28µM | n | u
COc1ccc(C2=NN(c3ccccc3)C(=O)/C2=C\c2ccc(O)c(OC)c2)cc1 | x | x | x | n | 20µM
CCc1nc(OCC(=O)c2ccccc2)c(C#N)c2c1COC(C)(C)C2 | n | n | n | n | 6.31µM
CCc1c(C(=O)Nc2ccc(OC)cc2)[nH]c(C)c1C(C)=O | u | n | n | n | n
COC(=O)[C@@]1(C)CCC[C@@]2(C)c3ccc(O)c(C(C)C)c3CCC21 (stereo not given in full) | x | x | n | n | n
SMILES | Lamin A splicing | PNC assembly inh | HPGD block | Luc counter | ALDH1A1 inh
CC1CC2C3CC(F)C4=CC(=O)C=C[C@@]4(C)[C@@]3(F)C(O)C[C@]2(C)[C@]1(O)C(=O)COC(=O)C(C)(C)C (stereo not given in full) | x | x | n | n | n
Cc1ccc(C2CCN(C(=O)Nc3ccc(C)c(C)c3)C2)cc1 (stereo not given) | n | x | x | x | x
CC(=O)N(CCN(C(C)=O)c1ccccc1)c1ccccc1 | n | u | n | n | n
Cc1nn(-c2nc3ccccc3s2)c(C)c1Oc1ccccc1O | u | -100 | u | n | n
CC(C)c1ccc(NC(=O)c2cc(S(=O)(=O)NCC3COc4ccccc4O3)ccc2F)cc1 (stereo not given) | u | -113 | n | n | u
Cc1cc(C(=O)COC(=O)c2n[nH]c3ccccc23)c(C)n1CC1CCCO1 (stereo not given) | u | u | 28µM | u | n
O=C(N/N=C/c1cn(-c2ccccc2)nc1-c1cccnc1)c1cccnc1 | u | x | x | n | n
Cc1ccc(/C=C2\SC(=S)N(C3CCS(=O)(=O)C3)C2=O)cc1 (stereo not given) | x | x | x | n | n

High-throughput results deposited in PubChem BioAssay by National Center for Advancing Translational Sciences (NCATS).
